Measured values as given in PubChem BioAssay (NCI).
About 79,000 compounds went through this panel and 15% of them were active in at least one assay; those are over-represented in the sample as a whole. Cut-off read from the data, not from the text of the source: active = growth inhibition above about 70%; inactive = the rest. Where a SMILES comes first, the peptide text is derived from it. The star is where a group is joined. ONp = O=[N+]([O-])c1ccc(O*)cc1; Cbz = O=C(OCc1ccccc1)*; OBn = c1ccc(CO*)cc1

Columns and labels:
[1] = NCI Yeast Anticancer Drug Screen. Data for the rad50 strain (AID 155);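 note: 0% = growth of vehicle-only cultures of the same strain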; settings: S. cerevisiae rad50 strain growth inhibition; at 50.0 µM; stronger effect = higher value
Procedure, shortened: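 Inhibition values express reduced yeast growth in compound-treated cultures relative to vehicle-treated controls.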

[2] = NCI Yeast Anticancer Drug Screen. Data for the mec2-1 strain (AID 157); settings: S. cerevisiae mec2-1 strain, at 50.0 µM, stronger effect = higher value
Procedure, shortened: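 Compounds were applied to mec2-1 yeast cells. Their growth was then compared with that of vehicle-treated cultures to give growth inhibition.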

[3] = NCI Yeast Anticancer Drug Screen. Data for the sgs1 mgt1 strain (AID 161);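 note: 0% = growth of cultures given vehicle only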; settings: S. cerevisiae sgs1 mgt1 strain, at 50.0 µM, stronger effect = higher value
Procedure, shortened: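 This yeast growth screen uses a strain with defined DNA-repair lesions; compound-treated growth is compared with vehicle-treated growth.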

[4] = NCI Yeast Anticancer Drug Screen. Data for the cln2 rad14 strain (AID 165);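 note: 0% = growth equal to vehicle treated cultures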; settings: S. cerevisiae cln2 rad14 strain, at 50.0 µM, stronger effect = higher value
Procedure, shortened: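 Strain: cln2 rad14 yeast, altered in cell cycle control and DNA damage repair. Read-out: growth inhibition vs vehicle.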

[5] = NCI Yeast Anticancer Drug Screen. Data for the bub3 strain (AID 167); settings: S. cerevisiae bub3 mutant strain, at 50.0 µM, stronger effect = higher value
Procedure, shortened: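 Steps: expose the mutant yeast strain to compound; grow alongside vehicle-treated cultures; measure growth; express inhibition against the vehicle cultures.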

[6] = NCI Yeast Anticancer Drug Screen. Data for the mlh1 rad18 strain (AID 175); settings: S. cerevisiae mlh1 rad18 strain growth inhibition; at 50.0 µM; stronger effect = higher value
Procedure, shortened: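 A repair-deficient yeast strain is exposed to test compound, and growth is scored relative to vehicle-treated controls.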

Measured: growth inhibition

C[N+]1(C)CC2CCC1C2 (configuration not stated)
inactive: [1] 1.1% | [2] 16.1% | [3] 17.6% | [4] -27.8% | [5] -9.05% | [6] -7.1%

CC1CCC/C1=C(/I)C(=O)c1ccccc1 (configuration not stated)
inactive: [1] 2.25% | [2] -6.75% | [3] 24.6% | [4] 7.85% | [5] -2.15% | [6] -59.6%

Cc1ccc2c(-c3ccc4ccccc4c3)c3ccccc3cc2c1
inactive: [1] 7.7% | [2] -10.2% | [3] -2.8% | [4] -12.6% | [5] -2.35% | [6] -40.5%

O=C1c2c(F)c(F)c(F)c(F)c2SC2=Nc3cccc4cccc(c34)N12
inactive: [1] -17.5% | [2] -3.8% | [3] -37.3% | [4] -14.5% | [5] -4.25% | [6] -37.8%

O=C(CCl)Nc1cc2ccccc2c2ccccc12
inactive: [1] 0.65% | [2] -23.6% | [3] -10.9% | [4] 1.6% | [5] 9.6% | [6] 8.6%

CS(=O)(=O)C(C#N)c1nc2ccccc2nc1Cl (configuration not stated)
inactive: [1] -20.6% | [2] -17.7% | [3] -53.1% | [4] -9.6% | [5] -42% | [6] -30.6%

CC1(C)N(/N=C/c2ccccc2)C(c2ccccc2)C(c2ccccc2)N1/N=C/c1ccccc1 (configuration not stated)
inactive: [1] -8.95% | [2] -6.45% | [3] 6.25% | [4] -11.3% | [5] 2.65% | [6] 9.75%

CN(C)CCCNC(=O)NCCCCCCNC(=O)NCCCN(C)C
inactive: [1] 13.1% | [2] -9.85% | [3] 31.7% | [4] 18.4% | [5] 32.4% | [6] 19%

Cc1cc([N+](=O)[O-])ccc1NC(=O)OC(C)C
inactive: [1] -12.6% | [2] -30.2% | [3] 3.05% | [4] 8.8% | [5] 1.35% | [6] -9.35%

CCOC(=O)C1=C(C)N[C@H](c2ccccc2[N+](=O)[O-])N[C@H]1c1ccccc1[N+](=O)[O-]
inactive: [1] 22.2% | [2] 19.7% | [3] 19.9% | [4] 7% | [5] 1.45% | [6] 9.25%

CNC(=S)N(C1CCCCC1)C1CCCCC1
inactive: [1] 26% | [2] -13.4% | [3] -2.2% | [4] -15% | [5] -10.1% | [6] 37%

CCC1C(C)(C)c2cc(C)c(C(C)=O)cc2C1(C)C (configuration not stated)
inactive: [1] -8.1% | [2] -8.75% | [3] 7.15% | [4] -49.5% | [5] 25.6% | [6] -3.75%

O=C(CNC(=O)C(CCC(=O)OCc1ccccc1)NC(=O)OCc1ccccc1)NCC(=O)NC(CO)C(=O)NCC(=O)Oc1ccc([N+](=O)[O-])cc1 (configuration not stated) (Cbz-E(OBn)GGSG-ONp; configuration not given here)
inactive: [1] 3.75% | [2] 8.05% | [3] 21.4% | [4] -7.85% | [5] 1.65% | [6] 20.4%

CCCCCC1OCC(C)(C)CO1
inactive: [1] 3.95% | [2] -2.05% | [3] -5.45% | [4] -9.3% | [5] -3.05% | [6] -9.6%

FC(F)(F)C1(F)C(F)(F)C(F)(F)C(F)(F)C(F)(F)C1(F)F
inactive: [1] 16.3% | [2] -39.1% | [3] -4.95% | [4] -96.2% | [5] -24.1% | [6] 27.9%

O/N=C1/COC(C(F)(F)F)(C(F)(F)F)C1
inactive: [1] -14.3% | [2] -25.4% | [3] -16.9% | [4] -38.2% | [5] -5.7% | [6] -45.5%

Cc1cccc(Nc2c(C(=O)O)cnc3cc4c(cc23)OCO4)c1
inactive: [1] -3.4% | [2] -4.85% | [3] 3.45% | [4] -49.8% | [5] -5.85% | [6] -6.1%

Cc1c(C(=O)CC(=O)C(=O)Nc2cccc(C(F)(F)F)c2)[n+](=O)c2ccccc2n1[O-]
inactive: [1] 45.8% | [2] 43.1% | [3] 28.6% | [4] 14.2% | [5] 38.4% | [6] 31.6%

O=C(O)c1cc(-c2ccccc2)nc2cc(Cl)ccc12
inactive: [1] 29.9% | [2] 12.8% | [3] 19.1% | [4] -9.35% | [5] 24.4% | [6] 25.6%

CC(/C=C/C=C(\C)C(=O)O)=C\C=C\C=C(C)\C=C\C=C(/C)C(=O)O
inactive: [1] -0.8% | [2] -21% | [3] 3.7% | [4] 6.6% | [5] -9.05% | [6] 17.9%

CCC(CO)(CO)[N+](=O)[O-]
inactive: [1] 10.2% | [2] -2% | [3] -20.5% | [4] 5% | [5] 16.8% | [6] 7.25%

CC(C)(C)CC(C)(C)N(CSc1ccc2ccccc2c1)CSc1ccc2ccccc2c1
inactive: [1] 20.9% | [2] 4.55% | [3] 21.1% | [4] 13.6% | [5] -0.45% | [6] 17.6%

NC1c2c(Cl)sc(Cl)c2C(=O)C1O (configuration not stated)
inactive: [1] -0.8% | [2] 15.2% | [3] -10.2% | [4] -3.6% | [5] 4% | [6] -40.4%

Cc1ccc(CO)c(O)c1
inactive: [1] 8.65% | [2] -7.25% | [3] -5.55% | [4] 6.4% | [5] 3.75% | [6] 2.15%

CCc1cc2c(Nc3ccccc3)c3c(nc2s1)CCCC3
inactive: [1] -15.3% | [2] -25.8% | [3] -8.75% | [4] 11.5% | [5] 16.4% | [6] -33.5%

COc1nc(NCCO)nc(OC)n1
inactive: [1] 3.35% | [2] -2.5% | [3] -16.5% | [4] -29.6% | [5] 4.65% | [6] -4.85%

CC(CCl)NS(=O)(=O)c1ccccc1 (configuration not stated)
inactive: [1] 2.1% | [2] 2.85% | [3] -2.85% | [4] 0.85% | [5] -7.5% | [6] -8.05%

O=C(N/N=C\c1ccc(Cl)cc1Cl)c1ccccc1S
inactive: [1] -59.4% | [2] 6.45% | [3] -4.55% | [4] -0.2% | [5] -13.2% | [6] 5%

CN(C)CC1CCCC/C1=N\OC(=O)c1ccccc1 (configuration not stated)
inactive: [1] -6.9% | [2] -13.8% | [3] 4.15% | [4] 6.25% | [5] 5.8% | [6] 8.1%

Cc1ccc(C2SC(N)=Nc3c2c(C)nn3C(=O)c2ccncc2)cc1 (configuration not stated)
inactive: [1] -27.6% | [2] -33.2% | [3] -20% | [4] -21.7% | [5] -28% | [6] -23.6%

CCOC(=O)c1c(-c2ccc([N+](=O)[O-])cc2)c(C#N)n(-c2ccccc2)c1C
inactive: [1] -1.25% | [2] 36% | [3] 28.4% | [4] -7.95% | [5] 45.1% | [6] 6.1%

CS(=O)(=O)OCCCSCCSCCCOS(C)(=O)=O
inactive: [1] -4% | [2] -0.05% | [3] 3.1% | [4] -4.8% | [5] -11.2% | [6] -10.1%

O=S(=O)(SC1=NCCN1)c1cccc2ccccc12
inactive: [1] 3% | [2] 3.5% | [3] 20.1% | [4] 30% | [5] -3% | [6] 8.45%

CCCCC(=O)/C=C/c1ccccc1
inactive: [1] 12.3% | [2] -8.15% | [3] -3.95% | [4] -46.5% | [5] -6.6% | [6] -3.4%

O=C(Nc1ccc(Cl)cc1)c1cc2cc(N=Nc3ccc(Br)cc3)ccc2oc1=O
inactive: [1] -18.1% | [2] 9.75% | [3] -13.3% | [4] -1.65% | [5] -23.9% | [6] -6.65%

N#CC(C#N)=CNC(=S)c1ccncc1
inactive: [1] -21.1% | [2] -33.6% | [3] -19.6% | [4] 6.7% | [5] -4.85% | [6] -24.2%

CCOC(=O)/C=C1\NC(=O)N(CCCCCCN2C(=O)N/C(=C\C(=O)OCC)C2=O)C1=O
inactive: [1] 44.7% | [2] 13.3% | [3] 39.2% | [4] 7.95% | [5] -1.95% | [6] 29.9%
